A short description of assay [1]: Stat Signaling Pathway (AID 446).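 Further: ME-180 cervical cancer cells given 40 pM IL-6 alongside compound; SIE-controlled beta-lactamase reporter measured as 460/530 nm FRET emission ratio; on the % scale 0 is the no-effect control and ±100 the full control effect.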 As to conditions: ME-180 SIE beta-lactamase reporter, IL-6 stimulated, 5 h; at 17.2 µM (top of the series) unless noted. The method, boiled down:
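Reporter line: ME-180 cervical carcinoma, SIE-beta-lactamase. Treatment: compound with 40 pM IL-6, 5 hrs, 37 C, in low-serum OPTI-MEM with 10 mM HEPES pH 7.3. Detection: 460/530 nm fluorescence.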

Assay [2] has as its target Glucocorticoid receptor (Homo sapiens) (UniProt P04150). Briefly: GR-GFP Redistribution (AID 450;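 active means compounds whose dose series gives a full or clear partial fitted curve of increased nuclear translocation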; further: potency means the concentration at half of the fitted maximal effect).
A short description of assay [3]: NFAT Signaling Pathway (AID 444).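 Further: carbachol stimulus at about its EC50 of 1 µM final; on the % scale 0 is the no-effect control and ±100 the full control effect.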 The following applies: Jurkat NFAT-bla M1, carbachol, beta-lactamase ratio, 5 h; at 17.2 µM (top of the series) unless noted. An outline of the steps:
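Jurkat cells carrying an NFAT-driven β-lactamase reporter and co-transfected muscarinic M1 receptor were treated with compound plus carbachol (1 uM final, an EC50 level) for 5 h at 37 °C. CCF4 loading followed for 1 h at RT; 460/530 nm ratio gave %activity.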

In assay [4] the target is Glucocorticoid receptor (Homo sapiens) (UniProt P04150). Put plainly: GR-EFC Redistribution (AID 451; calls by dose curve; further: potency means the concentration at half of the fitted maximal effect). The following applies: CHO-K1 GR-EFC translocation, beta-gal luminescence, 2 h. The method, boiled down: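 CHO-K1 cells stably expressing nuclear-localized β-gal enzyme acceptor and GR fused C-terminally to the enzyme donor fragment; ligand-driven nuclear translocation restores β-gal by complementation. Compounds titrated up to 46 uM final, 2 h at 37 °C; luminescence read.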

The target of assay [5] is Mitogen-activated protein kinase 10 (Mus musculus) (UniProt Q61831). Put plainly: JNK3 AlphaScreen Assay (AID 530).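 Further: kinase came from lysate of stimulated human HepG2 cells; signal reports phosphorylation of biotinylated GST-cJun 1-79 at Ser73 with 10 µM ATP; on the % scale 0 is the no-effect control and ±100 the full control effect.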 The method, boiled down:
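Inhibitors reduce antibody binding to phosphorylated biotin-cJun, lowering AlphaScreen luminescence. Lysates from HepG2 cells pre-activated by IL-1beta plus TNF-alpha supplied JNK3; compounds were titrated.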
(Alpha assays give light when donor and acceptor beads are brought close together.)

Assay [6] deals with 3',5'-cyclic-AMP phosphodiesterase 4B (Homo sapiens) (UniProt Q07343). Put plainly: qHTS Assay for Inhibitors of PDE-IV (AID 607; active means well fitted activation curve with a large enough effect in the main read-out, with a control signal flat, not every such curve was filed as active; further: % of control where 0% means no effect). The method, boiled down: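 Cell-based read-out of cAMP via a modified cyclic nucleotide-gated channel and membrane potential dye (535/590 nm) in HEK293 cells expressing PDE4 endogenously. Compounds tested up to 22.9 uM final; 100 uM RO 20-1724 reference.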
In general terms: In qHTS, concentration-response curves come from the screen itself.

The target in assay [7] is Guanine nucleotide-binding protein G(i) subunit alpha-1 (Homo sapiens) (UniProt P63096). Briefly: qHTS Assay for Inhibitors of RGS12 GoLoco Motif Activity (Green Fluorophore) (AID 879; active means well fitted curve in the direction sought with a large enough effect; an effect the other way counts as inactive or inconclusive;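 further: 0% = labeled peptide with Gαi1 and full inhibition = labeled peptide alone without protein; negative values mean loss of peptide binding seen as reduced polarization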). An outline of the steps:
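Fluorescence polarization assay: 50 nM Gαi1 with 10 nM FITC-labeled RGS12 GoLoco peptide in 10 mM Tris pH 7.5, 150 mM NaCl, 0.1 mM GDP, 0.05% NP40, 10 min at room temperature with compound.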

Assay [8] is described as follows: qHTS Assay for Identification of Small Molecule Antagonists for NFkB Signaling Pathway (AID 895; active means well fitted inhibition curve with a large enough effect in the signal ratio, with a control signal flat, not every such curve was filed as active; the % refers to the signal ratio; further: potency means the concentration at half of the fitted maximal effect). An outline of the steps:
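NFkB-bla ME-180 cervical carcinoma cells with beta-lactamase reporter under NFkB response element; compounds added, then TNF alpha at 10 pM final (EC50), 5 h at 37 C. LiveBLAzer substrate 2 h, room temperature; emission 460/530 nm at 405 nm excitation.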

The nature of assay [9]: qHTS Assay for Identification of Small Molecule Agonists for Thrombopoietin (TPO) Signaling Pathway (AID 917; active means well fitted curve in the direction sought with a large enough effect; an effect the other way counts as inactive or inconclusive; further: on the % scale 0 is the no-effect control and ±100 the full control effect). The method, boiled down:
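Murine Ba/F3 cells stably expressing human TPO receptor and a Glycoprotein IIb promoter–luciferase reporter were IL-3-starved overnight, then treated with compounds plus TPO (26 pM final, its EC50) for 24 hrs at 37 C; luminescence was read.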

In assay [10] the target is Muscarinic acetylcholine receptor M1 (Rattus norvegicus) (UniProt P08482). Briefly: qHTS Assay for Antagonists of Acetylcholine Muscarinic M1 Receptor: Kinetic Measurement of Intracellular Calcium Response (AID 943; active means well fitted curve in the direction sought with a large enough effect; an effect the other way counts as inactive or inconclusive;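 further: Fluo-4 calcium signal as peak divided by basal fluorescence over 4 min; nearly all actives have a fitted effect of over 75% in size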). An outline of the steps:
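Rat M1-CHO cells, 2000/well, overnight → Fluo-4 no-wash dye with probenecid, 1 h 37C → compound 10 min, room temp → basal read 6 s → carbachol EC80 (100 nM) → 4 min kinetic read; peak/basal.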

The target is the same in assay [11]. Briefly: qHTS Assay for Antagonists of Acetylcholine Muscarinic M1 Receptor: Measurement of IP-One Response (AID 944; active means well fitted curve in the direction sought with a large enough effect; an effect the other way counts as inactive or inconclusive; further: nearly all actives have a fitted effect of over 75% in size). The method, boiled down:
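M1-CHO (rat), 2000 cells/well, overnight recovery; cpd 10 min; carbachol EC80 (200 nM), 30 min, HEPES buffer + 50 mM LiCl pH 7.4; IP-One HTRF, Ex 337, Em 620/665 nm.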

Assay [12] concerns the target Pyruvate kinase (Leishmania mexicana) (UniProt Q27686). Briefly: qHTS Validation Assay for Inhibitors of Leishmania Mexicana Pyruvate Kinase (AID 945; active means well fitted curve in the direction sought with a large enough effect; an effect the other way counts as inactive or inconclusive;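 further: 0% = DMSO only neutral control wells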). An outline of the steps: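 LmPYK E451W 0.2 nM; 0.5 mM PEP, 0.1 mM ADP, 7 mM MgCl2, 50 mM KCl, imidazole pH 7.2, 0.01% Tween 20, 0.05% BSA; 1 h RT; PKLight luminescence; DMSO-normalized.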
The target in assay [13] is Pyruvate kinase PKM (Homo sapiens) (UniProt P14618). Put plainly: qHTS Assay for Activators of Human Muscle Pyruvate Kinase (AID 954; active means well fitted curve in the direction sought with a large enough effect, not every such curve was filed as active;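 further: 0% = uninhibited enzyme and -100% = no enzyme or full thiadiazolimine inhibition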). An outline of the steps:
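Human PKM2 activity is measured as ATP generation, detected by luciferase-coupled luminescence. The enzyme (0.1 nM) acts on 0.5 mM PEP and 0.1 mM ADP for 1 h at ambient temperature; data are normalized to uninhibited and full-inhibition wells.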

In assay [14] the target is Alpha-galactosidase A (Homo sapiens) (UniProt P06280). Briefly: Counterscreen for Glucocerebrosidase Inhibitors: qHTS Assay for Human alpha-Galactosidase at pH 4.5 (AID 992; active means well fitted curve in the direction sought with a large enough effect; an effect the other way counts as inactive or inconclusive; further: 0% is about no effect). The method, boiled down: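 Quantitative HTS: compounds tested from 0.7 nM up to 77 uM against 2 nM enzyme with 80 uM 4-MU alpha-D-galactopyranoside. The 20 min room-temperature reaction is stopped with 1M NaOH/1M glycine, pH 10.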

Assay [15] concerns the target alpha-glucosidase (Oryza sativa, rice) (UniProt Q653V4). Briefly: Counterscreen for Glucocerebrosidase Inhibitors: qHTS Assay for Rice alpha-Glucosidase at pH 5.0 (AID 997; active means well fitted curve in the direction sought with a large enough effect; an effect the other way counts as inactive or inconclusive;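 further: 0% = full activity with enzyme and -100% = basal without enzyme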). An outline of the steps: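 Rice alpha-glucosidase (4 nM final) with 400 uM 4-methylumbelliferyl-alpha-D-glucopyranoside in citrate buffer pH 5.0, 20 min at room temperature, stopped at pH 10; fluorescence 365/440 nm, compounds 0.7 nM–77 uM, AC50 from Hill fits.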
In general terms: Counterscreens check selectivity or assay interference.

The nature of assay [16]: qHTS Assay for Identification of Small Molecule Agonists for Hypoxia Response Element Signaling Pathway (AID 914; active means well fitted activation curve with a large enough effect in the signal ratio, with a control signal flat, not every such curve was filed as active; the % refers to the signal ratio; further: potency means the concentration at half of the fitted maximal effect). The following applies: ME-180 (cervical carcinoma) HRE-bla reporter, beta-lactamase ratio, CoCl2, 17 h; activation: hits give high values. An outline of the steps:
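ME-180 cells carrying an HRE-driven beta-lactamase reporter were treated with compounds in a titration series plus an EC50 level of CoCl2 for 17 h at 37 degrees Celsius; CCF4 readout as the 460nm/530nm ratio gave AC50 values.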

The record followed here is PubChem BioAssay (NCATS).

Unmarked numbers belong to inactive results. Records with an inconclusive call do not appear. The source made the active and inactive calls. Unless noted, the call rests on the fitted dose curve; in most records, active means well fitted curve in either direction with a large enough effect (not every such curve was filed as active); inconclusive means small, poorly fitted or top-dose-only effect, or another doubt; inactive means flat fitted curve, though single readings scatter. Where only a bound is given, the exact number is not on record here.

Sequence of Glucocorticoid receptor (Homo sapiens) (P04150 whole entry, looked up, the tested form may be a part): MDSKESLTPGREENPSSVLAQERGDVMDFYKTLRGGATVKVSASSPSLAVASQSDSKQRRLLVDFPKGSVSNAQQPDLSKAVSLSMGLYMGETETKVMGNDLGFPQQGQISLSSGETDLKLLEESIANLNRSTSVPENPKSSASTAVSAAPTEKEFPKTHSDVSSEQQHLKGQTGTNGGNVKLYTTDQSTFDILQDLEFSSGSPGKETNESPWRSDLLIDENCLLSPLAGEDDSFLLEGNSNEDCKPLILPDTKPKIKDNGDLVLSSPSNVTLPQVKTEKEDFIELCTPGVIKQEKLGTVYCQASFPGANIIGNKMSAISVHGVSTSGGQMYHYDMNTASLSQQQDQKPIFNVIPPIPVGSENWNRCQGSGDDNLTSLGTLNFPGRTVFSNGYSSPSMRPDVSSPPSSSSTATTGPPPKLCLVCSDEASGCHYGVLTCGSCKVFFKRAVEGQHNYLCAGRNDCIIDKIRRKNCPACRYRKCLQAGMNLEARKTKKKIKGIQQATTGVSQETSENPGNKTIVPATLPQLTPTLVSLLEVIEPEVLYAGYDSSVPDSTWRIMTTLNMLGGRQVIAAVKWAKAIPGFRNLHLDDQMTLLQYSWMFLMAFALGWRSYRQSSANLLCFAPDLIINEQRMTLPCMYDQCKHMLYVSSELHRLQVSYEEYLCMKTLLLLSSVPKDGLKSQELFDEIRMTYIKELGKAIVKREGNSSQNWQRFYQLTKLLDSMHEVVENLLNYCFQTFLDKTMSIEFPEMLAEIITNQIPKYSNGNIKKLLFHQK
Sequence of Muscarinic acetylcholine receptor M1 (Rattus norvegicus) (P08482 whole entry, looked up): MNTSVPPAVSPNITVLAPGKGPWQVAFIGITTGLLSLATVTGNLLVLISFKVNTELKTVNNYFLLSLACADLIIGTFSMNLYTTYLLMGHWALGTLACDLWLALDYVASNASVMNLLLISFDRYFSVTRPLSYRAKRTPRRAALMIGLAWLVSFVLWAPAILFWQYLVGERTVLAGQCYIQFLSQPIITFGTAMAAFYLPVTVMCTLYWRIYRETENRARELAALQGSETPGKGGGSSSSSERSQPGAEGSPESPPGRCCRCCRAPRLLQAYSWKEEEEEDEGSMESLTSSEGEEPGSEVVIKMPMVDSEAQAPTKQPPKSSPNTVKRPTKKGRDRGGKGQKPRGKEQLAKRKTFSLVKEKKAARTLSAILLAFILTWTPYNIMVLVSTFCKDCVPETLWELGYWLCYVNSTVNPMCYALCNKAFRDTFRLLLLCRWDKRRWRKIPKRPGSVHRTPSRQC
Sequence of Pyruvate kinase (Leishmania mexicana) (Q27686 2-499 E452W): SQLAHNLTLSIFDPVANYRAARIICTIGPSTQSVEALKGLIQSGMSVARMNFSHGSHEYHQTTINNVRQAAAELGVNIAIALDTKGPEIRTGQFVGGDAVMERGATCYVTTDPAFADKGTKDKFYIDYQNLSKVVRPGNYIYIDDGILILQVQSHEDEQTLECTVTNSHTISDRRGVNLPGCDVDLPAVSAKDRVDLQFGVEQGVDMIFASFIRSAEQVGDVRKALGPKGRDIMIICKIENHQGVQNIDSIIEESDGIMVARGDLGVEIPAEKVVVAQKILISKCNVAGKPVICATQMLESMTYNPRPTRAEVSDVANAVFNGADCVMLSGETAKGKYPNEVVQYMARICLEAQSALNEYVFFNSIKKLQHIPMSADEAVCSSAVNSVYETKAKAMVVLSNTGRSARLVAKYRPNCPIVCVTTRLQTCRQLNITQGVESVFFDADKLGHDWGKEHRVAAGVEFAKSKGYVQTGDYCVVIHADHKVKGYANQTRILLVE
Sequence of Pyruvate kinase PKM (Homo sapiens) (P14618 whole entry, looked up): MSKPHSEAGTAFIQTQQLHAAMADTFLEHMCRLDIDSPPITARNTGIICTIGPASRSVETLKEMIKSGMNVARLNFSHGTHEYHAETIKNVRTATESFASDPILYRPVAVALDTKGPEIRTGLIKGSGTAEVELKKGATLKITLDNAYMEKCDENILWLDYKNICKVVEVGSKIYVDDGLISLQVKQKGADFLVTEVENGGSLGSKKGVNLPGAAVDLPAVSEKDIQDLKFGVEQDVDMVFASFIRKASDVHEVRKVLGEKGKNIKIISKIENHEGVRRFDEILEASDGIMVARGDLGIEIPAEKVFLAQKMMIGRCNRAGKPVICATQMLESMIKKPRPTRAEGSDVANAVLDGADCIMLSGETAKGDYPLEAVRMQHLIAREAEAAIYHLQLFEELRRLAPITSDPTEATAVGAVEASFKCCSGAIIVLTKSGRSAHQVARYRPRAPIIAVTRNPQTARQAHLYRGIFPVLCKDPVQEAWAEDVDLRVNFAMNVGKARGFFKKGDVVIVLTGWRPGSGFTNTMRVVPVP
Sequence of 3',5'-cyclic-AMP phosphodiesterase 4B (Homo sapiens) (Q07343 whole entry, looked up): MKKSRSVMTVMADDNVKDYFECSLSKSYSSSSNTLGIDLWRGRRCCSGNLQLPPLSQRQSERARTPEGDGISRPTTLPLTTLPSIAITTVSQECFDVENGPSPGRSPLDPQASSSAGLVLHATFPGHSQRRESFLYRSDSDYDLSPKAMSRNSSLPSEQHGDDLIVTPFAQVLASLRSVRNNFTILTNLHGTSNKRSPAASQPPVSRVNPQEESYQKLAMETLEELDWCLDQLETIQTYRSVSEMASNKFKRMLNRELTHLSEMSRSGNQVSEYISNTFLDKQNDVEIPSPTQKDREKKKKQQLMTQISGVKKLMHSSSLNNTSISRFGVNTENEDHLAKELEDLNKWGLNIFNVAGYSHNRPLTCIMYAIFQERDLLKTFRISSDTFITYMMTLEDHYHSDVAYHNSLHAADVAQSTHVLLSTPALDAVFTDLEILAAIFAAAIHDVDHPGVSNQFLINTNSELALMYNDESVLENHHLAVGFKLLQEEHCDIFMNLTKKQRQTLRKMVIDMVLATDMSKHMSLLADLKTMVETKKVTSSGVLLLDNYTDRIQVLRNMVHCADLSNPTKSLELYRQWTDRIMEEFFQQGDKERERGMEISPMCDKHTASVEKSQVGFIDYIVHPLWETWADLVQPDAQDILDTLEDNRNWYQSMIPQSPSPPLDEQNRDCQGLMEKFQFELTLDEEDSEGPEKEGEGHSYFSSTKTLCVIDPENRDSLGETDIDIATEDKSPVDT
Sequence of Alpha-galactosidase A (Homo sapiens) (P06280 whole entry, looked up): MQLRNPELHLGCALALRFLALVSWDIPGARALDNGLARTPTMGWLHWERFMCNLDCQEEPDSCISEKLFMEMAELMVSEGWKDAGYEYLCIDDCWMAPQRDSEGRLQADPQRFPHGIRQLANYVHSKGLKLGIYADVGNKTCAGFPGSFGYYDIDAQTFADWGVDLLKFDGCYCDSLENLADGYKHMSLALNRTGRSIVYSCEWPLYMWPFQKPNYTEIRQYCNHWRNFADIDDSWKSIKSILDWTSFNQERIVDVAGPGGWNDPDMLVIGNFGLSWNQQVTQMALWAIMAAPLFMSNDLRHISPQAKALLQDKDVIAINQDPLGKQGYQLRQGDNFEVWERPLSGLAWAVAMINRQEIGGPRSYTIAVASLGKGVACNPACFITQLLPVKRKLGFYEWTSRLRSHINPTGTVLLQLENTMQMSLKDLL
Sequence of Guanine nucleotide-binding protein G(i) subunit alpha-1 (Homo sapiens) (P63096 whole entry, looked up): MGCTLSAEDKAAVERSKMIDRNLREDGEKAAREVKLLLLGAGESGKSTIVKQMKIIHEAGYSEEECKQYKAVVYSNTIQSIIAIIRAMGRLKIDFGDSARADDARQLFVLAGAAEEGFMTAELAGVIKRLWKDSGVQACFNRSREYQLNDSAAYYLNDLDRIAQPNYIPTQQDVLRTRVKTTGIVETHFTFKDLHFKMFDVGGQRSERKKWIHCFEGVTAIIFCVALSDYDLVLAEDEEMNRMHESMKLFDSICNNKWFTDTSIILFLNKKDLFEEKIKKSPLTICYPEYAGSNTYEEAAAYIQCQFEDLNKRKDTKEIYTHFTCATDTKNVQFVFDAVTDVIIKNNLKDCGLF

As for `CN1Cc2c(N3CCOCC3)nc(SCc3ccccc3)c(C#N)c2CC1(C)C`, in assay [1], the activity, negative = inhibition is -1.83%. The Potency in [2] is greater than 20.6 µM.
For the compound `Nc1ncnc2c1ncn2[C@@H]1O[C@@H](CO)[C@H](O)[C@@H]1O`, the activity change, negative = inhibition in assay [3] is 4.32% [at 38 µM]. The Potency is greater than 46 µM in assay [2], greater than 46 µM in assay [4] and 4.47 µM (active) in assay [8]. Besides, the Potency result in assay [5], in assay [6], in assay [9], in assay [10], in assay [11] and in [12] was “inactive” in each case. The call in [7], in assay [13], in [14] and in assay [15] was inactive.
Regarding `COc1ccccc1-c1nn2c(-c3ccc(C(C)(C)C)cc3)nnc2s1`, the activity change, negative = inhibition in assay [3] is -12.3%. Moreover, the Potency in [2] is greater than 20.6 µM.
With `NCCN1C(=O)c2ccccc2[C@@]1(O)c1ccc(Cl)cc1`, in assay [1], the activity, negative = inhibition was 2.46% [at 7.69 µM].
As for `C=CCn1c(N)c(C(=O)Nc2ccccc2)c2nc3ccccc3nc21`, the activity change, negative = inhibition in assay [3] was -5.29%. Besides, in assay [2], the Potency was greater than 20.6 µM.
For `N#CC1=C(SCC(=O)c2ccc(Cl)cc2)NC2=C(C(=O)CCC2)C1c1ccco1` (stereo not drawn) the same measures were -22.4% and greater than 20.6 µM.
For `CCOC(=O)c1cc2c(=O)n3cccc(C)c3nc2n(C)c1=N`, the activity change, negative = inhibition in [3] was -13%. In addition, the Potency in assay [2] is greater than 20.6 µM; in [16], 6.31 µM (active).
In the case of `CC1(C)Cc2c(C#N)c(OCC(=O)c3ccc(Cl)cc3)nc(-c3ccoc3)c2CO1`, the activity change, negative = inhibition in assay [3] is -4.81%. Also, the Potency in assay [2] was greater than 20.6 µM.
On to `CN(C)c1ccc(NC(=O)c2sc(SCC(=O)Nc3nccs3)nc2N)cc1`, for which the activity change, negative = inhibition in assay [3] is 2.32%. Moreover, the Potency in assay [2] is greater than 20.6 µM.
As to `CC1(C)Cc2c(c(N3CCOCC3)nc3sc4c(NCc5ccco5)nnnc4c23)CS1`, the activity, negative = inhibition in [1] was -26.9%. Moreover, the Potency in [2] is greater than 20.6 µM.
As for `O=C(Oc1oc(-c2ccco2)nc1C=Nc1ccccc1)c1ccco1`, the activity change, negative = inhibition in [3] is -124% (active). The Potency in [2] was greater than 20.6 µM.
As to `CC(C)Cc1nc(N2CCN(C(=O)c3ccco3)CC2)c(C#N)c2c1CCC2`, the activity, negative = inhibition in [1] was -7.73%. For the same compound, the Potency in assay [2] is greater than 20.6 µM.
Take `Cc1ccc(N2CC(C(=O)Nc3ccc(N(C)C)cc3)CC2=O)cc1C` (stereo not drawn): in assay [3], the activity change, negative = inhibition is 21.8%. Moreover, in assay [2], the Potency was greater than 20.6 µM.
For `O=C(Oc1oc(-c2ccco2)nc1C=Nc1ccccc1)c1ccoc1`, the activity change, negative = inhibition in assay [3] is -123% (active). In assay [2], the Potency is greater than 20.6 µM.
Take `Cc1cc(-c2cc(-c3ccc(Cl)cc3)nc(N)c2C#N)co1`: in assay [3], the activity change, negative = inhibition is 14.5%. Moreover, the Potency in assay [2] is greater than 20.6 µM.
With `CCSc1nc(N)c(C#N)c(-c2ccccc2Cl)c1C#N`, in assay [3], the activity change, negative = inhibition was -7.47%. Moreover, the Potency in assay [2] is greater than 20.6 µM.
As for `CC(C)OC(=O)c1c2nc3ccccc3nc2n2c1[nH]c(=O)c1ccccc12`, the activity, negative = inhibition in assay [1] is -17%. For the same compound, the Potency in [2] is greater than 20.6 µM.
As to `COc1cccc(-c2nc(N3CCCCC3C)c3ccccc3n2)c1O` (stereo not drawn), the activity, negative = inhibition in assay [1] is -21.7%. In addition, in assay [2], the Potency was greater than 20.6 µM.
